Structures are written as SMILES. The campaign covered roughly 69,000 compounds. About 950 (1.4%) showed an effect of 50% or more. This excerpt belongs to a sample that is enriched for strong results.

The test system of this experiment is Mycobacterium tuberculosis. Nature of the experiment: Cornell M. t heat shock assay. Note: in the data most compounds retested in dose-response had high values. The format is functional, organism-based. The arrangement: dose or concentration left out as unconfirmed.
Consider `Cn1ccc(C(=O)N2CCC3(CCN3c3ncccn3)C2)n1.O=C(O)C(F)(F)F` (stereo not given), for which the “Percent Effect” value is 24.82%. The value for `CCc1nc(N2CCCC(CCCOC)C2)c2cnn(C)c2n1` (stereo not given) was -4.574%; that for `CCc1cc(=O)[nH]c(-n2nc(C3CC3)cc2NC(=O)C2CC2)n1` was 103.7%. The value for `O=C(Cn1c(=O)oc2ccccc21)NCC(O)c1ccc2c(c1)CCO2` (stereo not given) was -3.535%; that for `CCNC(=O)Nc1ccc2c(ccn2CC(=O)N(CC)CC)c1` was 47.91%.

Consider `O=C(O)C(F)(F)F.O=C(c1cc(C2CC2)on1)N1C[C@@H]2COC[C@]2(COc2cccnc2)C1`, for which the “Percent Effect” value amounted to 24.08%.

Turning to `CC(C)C1Nc2ccccc2C(=O)N1CC(=O)Nc1nc2c(s1)CCC2` (stereo not given), the “Percent Effect” value was -0.3209%. `Cl.NCC(=O)N1CCC(c2ccnc(Nc3cc(C(F)(F)F)ccn3)n2)C1` (stereo not given): the “Percent Effect” value is -2.931%. The result for `CC(=O)N1CCN(c2cncc(C3CCNCC3)n2)CC1.Cl` reads -8.785%; that for `Fc1ccc(CN[C@@H]2COC[C@H]2c2ccc(F)cc2)cc1.O=C(O)CC(O)(CC(=O)O)C(=O)O`, 2.118%; that for `CC(C)OCCCN(CC(=O)N1CCNCC1)C(=O)c1cccc(Cl)c1.O=C(O)C(F)(F)F`, -0.6086%.

Take `Cl.FC(F)CNc1cnc(C2CCCN2)cn1` (stereo not given): the “Percent Effect” value is on record as -21.09%. On to `Cc1ccc(N2CC[C@@H]3[C@@H]2CCN3Cc2ccsc2)nn1.O=C(O)C(F)(F)F.O=C(O)C(F)(F)F`, for which the “Percent Effect” value was -10.53%. The value for `CN(CCCc1ccccc1)Cc1nc2c(cnn2C)c(=O)[nH]1` was 59.96%. Turning to `Cc1cc(-c2cnn(CCNC(=O)c3cnn(C)c3)c2C2CC2)on1`, the “Percent Effect” value is -6.591%.

On to `CN1CC2(CCN(CC3CC3)CC2)COc2ccccc2S1(=O)=O.O=C(O)C(F)(F)F`, for which the “Percent Effect” value was -26.67%. With `CCN(CC)c1ccc(NC(=O)NCC2CCOC2)cn1` (stereo not given), the “Percent Effect” value is reported as 3.627%. Turning to `CC(CNCc1ccc(Br)cc1)Oc1ccccn1.Cl` (stereo not given), the “Percent Effect” value is -4.228%.

On to `Fc1cccc(Cl)c1CNCc1ccccn1`, for which the “Percent Effect” value is 50.99%. The result for `O=C(NCCNc1ncccn1)C1CCN(C(=O)NC2CC2)CC1` reads 12.93%; that for `CN(C)C(C)(C)CNC(=O)C(C)(C)c1ccccc1F`, 97.79%.

Regarding `Cn1cc(C[C@H]2[C@H](N3CCOCC3)CCN2C(=O)c2ccco2)cn1.O=C(O)C(F)(F)F`, the “Percent Effect” value is 6.591%. The result for `c1ccc(-c2nc3c(c(NCc4nnc5n4CCC5)n2)CCNC3)cc1` reads -1.823%; that for `CC(C)NC(=O)N1CCC2(CCC(=O)N2CCN(C)C)CC1.O=C(O)C(F)(F)F`, -12.81%. The value for `Cc1ccc2nc(CN(C)Cc3[nH]nc4c3CCC4)[nH]c2c1C` was 98.38%; that for `c1ccc(Oc2ncccc2CNCc2ccccn2)cc1` was 69.15%; that for `CCn1ccnc1CN1CCN(c2cc(C)nc(C3CCCN3)c2)CC1.Cl` (stereo not given) was -8.62%. The result for `Cl.c1cnc2c(c1)cc([C@@H]1CCCO1)n2CCN1CCCCC1` reads -17.62%; that for `Cc1ccc(CNC(C)c2cc(F)ccc2N2CCN(C)CC2)o1` (stereo not given), -35.24%; that for `CCN(Cc1noc(C)n1)C(=O)CC1C(=O)NCCN1CC(C)(C)C` (stereo not given), -17.37%.
